# Measurements published in ChEMBL document CHEMBL4513216, “Probing the Open Global Health Chemical Diversity Library for Multistage-Active Starting Points for Next-Generation Antimalarials” (ACS Infect Dis, 2020).
# Hit rate of the full screen: of about 69,000 compounds, about 8,600 (12%) showed an effect of 50% or more. Many of the other results were omitted from the sample, so strong results are more common in it than they were.
# System: Plasmodium berghei
# Test: Screen against P. berghei liver stage (PbLuc), transformed with Luciferase, at 10uM
# Format: functional, HepG2
# Details: tested at 10 uM
row,Structure (SMILES),INHIBITION
1,CC(C)COC(C)C(=O)NCc1ccc(Cn2ccnc2)cc1 (configuration not stated),58.3%
2,Cc1nn(C)c2nc(N3CCNC(=O)C3Cc3ccccc3)sc12 (configuration not stated),32.3%
3,O=C1CCc2cc(-c3csc(CCN4CCOC4=O)n3)ccc2N1,-26.6%
4,CCc1cc(CN(Cc2cccnc2)C2CN3CCC2CC3)on1 (configuration not stated),28.5%
5,COc1cccc(CC(=O)NC(C)c2nc3cccnc3n2C(C)C)c1 (configuration not stated),-17.7%
6,Fc1cccc(F)c1Cn1c(C2CCCNC2)cc2cccnc21 (configuration not stated),30.74%
7,COc1nc2ccccc2cc1CN1CCC(CNS(C)(=O)=O)C1 (configuration not stated),7.15%
8,CC(C)CCN1CCN(CC(=O)Nc2ccc3nsnc3c2)CC1,58.3%
9,Cc1nn(C)cc1CN(C)C(=O)c1cccnc1,-13.6%
10,CC(=O)N1CCCC(c2ncncc2-c2ccncc2)C1 (configuration not stated),26.8%
11,CC(=O)N1CCc2c(nc(N(C)C)nc2N(C)CCO)C1,31.6%
12,Cc1csc2c(C3CCN(CCOc4ccccc4F)CC3)nc(C)n12,54%
13,CC(C(=O)Nc1cccc(C(F)(F)F)c1)N(C)CCN1CCOCC1 (configuration not stated),35.2%
14,Cn1cnc2c1CCN(Cc1ccc(Cl)c3cccnc13)C2,31.1%
15,O=C(Nc1ncc[nH]1)c1cc(-c2cccnc2)n[nH]1,57%
16,O=C(c1ccoc1)N1CCOCC2(CCN(C3CCOCC3)C2)C1 (configuration not stated),34.4%
17,O=S(=O)(Cc1ccccc1F)N1CCCC1c1nnc2n1CCCCC2 (configuration not stated),20.1%
18,CCCN1CC[C@@H]2[C@@H](CO[C@H]2CNC(=O)c2nccn2C)C1,34%
19,CC(=O)N1CCCCCC1C1CCN(Cc2nc(C(C)C)no2)CC1 (configuration not stated),8.11%

row,Structure (SMILES),INHIBITION
1,CSC1(CNC(=O)NCc2sccc2C)CCOCC1,30.4%
2,CC(C)(C)c1n[nH]c(C2CN(C(=O)C3=COCCC3)CCO2)n1 (configuration not stated),40.2%
3,CC(C)n1cnc2ccc(NC(=O)CCCn3cccn3)cc2c1=O,-5.38%
4,Cc1cc(C(=O)N2C[C@H](C(C)C)[C@@H](N(C)C)C2)cs1,47.2%
5,CC(C)N1CCC(Cc2cncc(-c3ccccc3C(=O)O)n2)CC1,38.7%
6,CC(c1cccnc1)N(C)Cc1cc2cc3c(cc2[nH]c1=O)OCO3 (configuration not stated),27.6%
7,COc1ccc(CCNC(=O)C(C)Nc2cccc(C)c2C)cc1 (configuration not stated),20.9%
8,CN(CCc1ccccc1)Cc1cnc(C2(C)CCCCO2)nc1 (configuration not stated),10.871%
9,CC(=O)N1CCN(CCNS(=O)(=O)c2ccc(F)c(F)c2)CC1,-35.1%
10,CN1[C@@H](C(=O)NCC2CC2)C[C@@H]2CN(Cc3ccsc3)C[C@@H]21,-9.74%
11,CC(C)(C)c1n[nH]c(C2CN(C(=O)c3cc(C4CC4)on3)CCO2)n1 (configuration not stated),35.5%
12,CCN(CC)CCn1cc(NC2CCSCC2)cn1,-3.21%
13,O=C(CN1CCOC(CNc2cccnn2)C1)NCc1cccs1 (configuration not stated),36.55%
14,O=c1ccncn1Cc1csc(C2CC2)n1,57.5%
15,Cc1c(NC(=O)CN(C)S(C)(=O)=O)cccc1OC1CCCC1,-28.2%
16,Cn1ncc2c1C(COCC1CC1)CN(Cc1cccnc1)C2 (configuration not stated),43.9%
17,CCOCCN1CCN(C=C2NN=C(c3occc3C)O2)CC1,70.3%
18,CCOC(=O)C1CCN(c2cc(C(=O)N3CCCCC3)nc(C)n2)CC1,9.52%
19,Cc1ccoc1C1=NNC(=CN2CCCC(Cn3cncn3)C2)O1 (configuration not stated),27.1%

row,Structure (SMILES),INHIBITION
1,Cc1cnc(CCN(C)C(=O)c2cccc(N(C)C)c2)s1,33.7%
2,O=C(CCn1cnc2cc(F)c(F)cc21)N1CCN(C2CC2)CC1,-27.6%
3,COC1CCN(C(=O)Nc2ccccc2)CC(=O)N(C)c2ccccc21 (configuration not stated),55.5%
4,CCc1nnc2n1CCN(C(=O)CN(CC)CC)C2,49.8%
5,CC(C)C(=O)N1CCN(Cc2cnn(C)c2)CC2(CC(=O)N(C)C2)C1 (configuration not stated),-10.3%
6,CC1CCN(CCCNC(=O)c2ccc(N(C)S(C)(=O)=O)cc2Cl)CC1,79.2%
7,CS(=O)(=O)NCC1CCCN(C(=O)c2ccco2)C1 (configuration not stated),-14.6%
8,O=C(CCn1cccn1)NCC(c1cccs1)N1CCOCC1 (configuration not stated),56.1%
9,COC(=O)c1cccc(CNC(=O)CC(F)(F)F)c1,51.4%
10,O=C(NC1CCC(O)CC1)c1cnc2c(cnn2C2CCCC2)c1 (configuration not stated),11.3%
11,COCCN1CCC2(CC1)CN(C(=O)C1CC1)c1ccc(F)cc12,34.6%
12,O=C(C[C@@H]1COC[C@H]2CN(C(=O)c3cccnc3)C[C@@H]12)N1CCOCC1,-81.1%
13,CNC(=O)CS(=O)(=O)Cc1coc(-c2cccc(F)c2)n1,-11.3%
14,CCc1cnc(N2C[C@H](OCc3csc(C)n3)[C@H]3COC[C@H]32)nc1,40.8%
15,Cn1nc(C2CCN(CC(=O)NC3CC3)CC2)n(-c2ccccc2)c1=O,-21.3%
16,COCCCN1C(=O)CC[C@H]2CN(Cc3cc4ccccc4o3)CC[C@H]21,73.9%
17,COC(=O)c1cccc(C(=O)N2CCN(c3cccc(C)c3C)CC2)n1,74.2%
18,CC1COCCN1Cc1nc(C(C)(C)C)no1 (configuration not stated),15.2%
19,O=C(C1CC(F)(F)C1)N1CC[C@H]2OCC[C@@]2(COCC2CC2)C1,39.3%
